Reference: PubChem BioAssay (Tox21)
Several values for one entry are separate records, joined by “and”; a condition that tells them apart may be missing. Equal entries are not always repeated. Records with an inconclusive call do not appear. Entries that show only a call come without a potency. Where a structure was tested more than once in an assay, its records may differ in their call. Activity calls are given as the source filed them. Unless noted, calls follow the shape of the dose curve; as a rule, active = well fitted curve in the direction sought with a large enough effect in the repeat runs; inconclusive = weak or mixed curves; inactive = no such curve, though single readings can be large; an effect the other way counts as inactive or inconclusive.

Columns and labels:
[1] = qHTS assay to identify small molecule agonists of the AP-1 signaling pathway - cell viability counter screen (AID 1159525; calls by dose curve; also: nearly all actives have a fitted effect of over 55% in size; also: potency is read from the fitted curve at half-maximal effect)
In short: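 Same-well cytotoxicity counter screen of the Tox21 10K library in ME-180 cells. The readout is ATP-dependent luminescence after 5 h compound treatment. Data are normalised to DMSO and tetra n-octyl ammonium bromide controls.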

[2] = qHTS assay to identify small molecule antagonists of the estrogen related receptor (ERR) signaling pathway from Tox21 library - cell viability counter screen (AID 1224834); also: nearly all actives have a fitted effect of over 30% in size; also: potency is read from the fitted curve at half-maximal effect
In short: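 In this quantitative HTS format, ERR cells receive compounds in DMSO and are incubated for 17.5 h at 37 C. Live-cell protease activity is then detected with CellTiter-Fluor.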

[3] = target: Luciferin 4-monooxygenase (Photinus pyralis) (UniProt P08659); test: qHTS assay to identify small molecule inhibitors of firefly luciferase (AID 1224835); also: nearly all actives have a fitted effect of over 25% in size; also: potency is read from the fitted curve at half-maximal effect
Sequence of Luciferin 4-monooxygenase (Photinus pyralis) (P08659 whole entry, looked up): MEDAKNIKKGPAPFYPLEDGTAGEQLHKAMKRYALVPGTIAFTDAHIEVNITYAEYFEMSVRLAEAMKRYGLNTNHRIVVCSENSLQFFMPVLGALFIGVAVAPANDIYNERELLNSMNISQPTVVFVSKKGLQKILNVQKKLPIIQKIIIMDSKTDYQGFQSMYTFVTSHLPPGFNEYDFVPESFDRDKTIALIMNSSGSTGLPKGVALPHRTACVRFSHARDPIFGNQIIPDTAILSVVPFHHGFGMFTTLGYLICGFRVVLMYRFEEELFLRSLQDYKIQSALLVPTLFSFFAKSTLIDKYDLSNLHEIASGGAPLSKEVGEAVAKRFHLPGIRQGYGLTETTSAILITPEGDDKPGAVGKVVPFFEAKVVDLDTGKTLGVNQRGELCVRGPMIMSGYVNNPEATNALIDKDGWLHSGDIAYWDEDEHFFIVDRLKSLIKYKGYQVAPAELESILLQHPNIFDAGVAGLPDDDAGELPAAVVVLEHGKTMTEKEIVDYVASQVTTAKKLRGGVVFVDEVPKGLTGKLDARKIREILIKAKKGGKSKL
In short: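 Biochemical qHTS: compounds run as interplate titrations against purified firefly enzyme, with D-luciferin and ATP each at its KM concentration. Light output recorded by CCD imaging.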

[4] = qHTS RealTime-Glo MT Cell Viability Assay in HepG2 cells - 24 hour (AID 1224867); also: nearly all actives have a fitted effect of over 50% in size; also: potency is read from the fitted curve at half-maximal effect
In short: (§1)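 HepG2 suspension premixed with RealTime-Glo reagents is plated at 600 cells per well and left 5 h at 37 C/5% CO2. Compounds in DMSO then go in, and bioluminescence reflecting viable cell number is recorded over 40 h.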

[5] = qHTS RealTime-Glo MT Cell Viability Assay in HEK293 cells - 32 hour (AID 1224868); also: nearly all actives have a fitted effect of over 50% in size; also: potency is read from the fitted curve at half-maximal effect
In short: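 Reads taken at 0, 8, 16, 24, 32 and 40 h from the same wells. HEK293 cells (600/well) carried RealTime-Glo reagents from seeding, with compound added after a 5 h settle at 37 C.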

[6] = qHTS RealTime-Glo MT Cell Viability Assay in HepG2 cells - 16 hour (AID 1224885); also: nearly all actives have a fitted effect of over 50% in size; also: potency is read from the fitted curve at half-maximal effect
In short: as §1

[7] = qHTS assay to identify small molecule agonists of the sonic hedgehog signaling (Shh) pathway - cell viability counter screen (AID 1259366); also: nearly all actives have a fitted effect of over 50% in size; also: potency is read from the fitted curve at half-maximal effect
In short: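 Compounds in DMSO were pin-transferred onto 3T3 Gli1-Luc cells that had settled 4hr; plates then stood 24hr at 37C and 5% CO2. One hour before the end, CellTiter-Fluor was added and fluorescence recorded.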

[8] = qHTS assay to identify small molecule antagonists of the sonic hedgehog signaling (Shh) pathway - cell viability counter screen (AID 1259367); also: nearly all actives have a fitted effect of over 55% in size; also: potency is read from the fitted curve at half-maximal effect
In short: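 Tox21 library chemicals were tested on a Gli1-Luc NIH/3T3 clone (2,000 cells/well) stimulated by conditioned medium; viability was quantified as fluorescence from CellTiter-Fluor reagent added at 23 hr.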

[9] = qHTS assay to identify small molecule antagonists of the TGF-beta/Smad signaling pathway - cell viability counter screen (AID 1346824); also: nearly all actives have a fitted effect of over 50% in size
In short: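 SBE-bla HEK 293T cells, incubated overnight, then compound plus 0.25 ng/mL TGF-beta1 (stock added) for 5 hr at 37 C. Viability was read in the same wells by CellTiter-Glo luminescence after 30 min at room temperature.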

[10] = qHTS assay to identify small molecule agonists of the TGF-beta/Smad signaling pathway - cell viability counter screen (AID 1346829); also: top concentration of the series differs between compounds; nearly all actives have a fitted effect of over 45% in size
In short: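 Same-well cytotoxicity: CellTiter-Glo added after the 2 hr room-temperature beta-lactamase substrate step, luminescence measured 30 min later; cells had 5 hr of compound at 37 C.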

[11] = target: Nuclear receptor subfamily 1 group I member 2 (Homo sapiens) (UniProt O75469); test: Human pregnane X receptor (PXR) small molecule agonists, qHTS assay (AID 1346982); also: nearly all actives have a fitted effect of over 35% in size; also: potency is read from the fitted curve at half-maximal effect
Sequence of Nuclear receptor subfamily 1 group I member 2 (Homo sapiens) (O75469 whole entry, looked up): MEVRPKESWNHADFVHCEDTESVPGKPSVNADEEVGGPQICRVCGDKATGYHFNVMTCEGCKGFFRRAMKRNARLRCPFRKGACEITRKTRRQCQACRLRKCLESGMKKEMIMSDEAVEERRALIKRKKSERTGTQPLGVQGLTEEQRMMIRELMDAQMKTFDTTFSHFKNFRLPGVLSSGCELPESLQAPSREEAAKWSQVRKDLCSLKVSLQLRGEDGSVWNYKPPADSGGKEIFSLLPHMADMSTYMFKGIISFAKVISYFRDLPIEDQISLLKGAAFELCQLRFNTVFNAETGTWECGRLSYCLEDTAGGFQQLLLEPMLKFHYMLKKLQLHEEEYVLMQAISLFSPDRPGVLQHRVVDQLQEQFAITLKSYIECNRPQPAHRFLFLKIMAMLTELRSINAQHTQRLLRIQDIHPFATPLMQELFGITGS
In short: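 After plating in 5% charcoal-stripped FBS and a 5 hr rest, PXR-Luc HepG2 cells received compounds in DMSO. Following 24 hr at 37 C, ONE-Glo was added and light output read.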

[12] = target: Cytochrome P450 2C19 (Homo sapiens) (UniProt P33261); test: Cytochrome P450 Family 2 Subfamily C Member 19 (CYP2C19) small molecule antagonists: luciferase reporter qHTS assay (AID 1671197); also: potency is read from the fitted curve at half-maximal effect; nearly all actives have a fitted effect of over 65% in size
Sequence of Cytochrome P450 2C19 (Homo sapiens) (P33261 whole entry, looked up): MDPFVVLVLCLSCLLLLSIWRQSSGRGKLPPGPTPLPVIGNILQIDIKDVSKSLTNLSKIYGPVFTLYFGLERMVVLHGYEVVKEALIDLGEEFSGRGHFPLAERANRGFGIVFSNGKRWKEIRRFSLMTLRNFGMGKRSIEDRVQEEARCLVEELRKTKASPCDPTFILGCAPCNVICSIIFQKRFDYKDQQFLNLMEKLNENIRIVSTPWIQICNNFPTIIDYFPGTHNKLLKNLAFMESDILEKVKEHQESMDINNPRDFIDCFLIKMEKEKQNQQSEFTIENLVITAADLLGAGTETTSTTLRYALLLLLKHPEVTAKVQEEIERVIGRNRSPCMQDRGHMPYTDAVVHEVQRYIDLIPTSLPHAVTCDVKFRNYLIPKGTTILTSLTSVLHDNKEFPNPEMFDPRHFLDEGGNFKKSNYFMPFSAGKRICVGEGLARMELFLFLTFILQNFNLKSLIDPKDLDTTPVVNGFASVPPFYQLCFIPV
In short: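 Quantitative high-throughput screen of the Tox21 library using CYP2C19 with proluciferin substrate. Reaction: NADPH regeneration, 37C, 1 h, after 10 min compound preincubation at room temperature. Readout: luminescence.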

[13] = target: Cytochrome P450 2C9 (Homo sapiens) (UniProt P11712); test: Cytochrome P450 Family 2 Subfamily C Member 9 (CYP2C9) small molecule antagonists: luciferase reporter qHTS assay (AID 1671198)
Sequence of Cytochrome P450 2C9 (Homo sapiens) (P11712 whole entry, looked up): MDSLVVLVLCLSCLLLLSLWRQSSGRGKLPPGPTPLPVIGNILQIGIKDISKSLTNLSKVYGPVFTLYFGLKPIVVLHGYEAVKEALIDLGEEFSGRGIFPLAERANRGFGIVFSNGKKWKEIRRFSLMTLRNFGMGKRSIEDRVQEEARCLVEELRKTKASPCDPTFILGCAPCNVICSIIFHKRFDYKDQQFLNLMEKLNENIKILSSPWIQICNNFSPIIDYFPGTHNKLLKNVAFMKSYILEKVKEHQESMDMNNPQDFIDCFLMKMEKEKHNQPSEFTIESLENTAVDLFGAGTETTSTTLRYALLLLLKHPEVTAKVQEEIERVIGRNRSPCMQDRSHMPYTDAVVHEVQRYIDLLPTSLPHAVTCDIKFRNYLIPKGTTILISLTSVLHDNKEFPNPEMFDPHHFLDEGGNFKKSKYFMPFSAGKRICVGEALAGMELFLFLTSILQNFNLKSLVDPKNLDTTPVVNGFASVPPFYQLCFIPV
In short: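 P450-Glo proluciferin substrate with CYP2C9 enzyme; 10 min RT preincubation, then NADPH regeneration 1 h at 37C; luciferin detection reagent 20 min RT, luminescence in relative luminescence units.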

[14] = qHTS assay to identify small molecule agonists of the constitutive androstane receptor (CAR) signaling pathway - cell viability counter screen (AID 1224836); also: nearly all actives have a fitted effect of over 45% in size; also: potency is read from the fitted curve at half-maximal effect
In short: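 Double-stable HepG2 hepatoma cells (hCAR plus CYP2B6-2.2kb) are treated for 23 h at 37 C with test compounds in 15-point concentration series. PK11195 at 0.75 uM final is co-added. Cell viability is quantified by CellTiter-Fluor.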

[15] = qHTS assay to identify small molecule antagonists of the constitutive androstane receptor (CAR) signaling pathway - cell viability counter screen (AID 1224837); also: nearly all actives have a fitted effect of over 45% in size; also: potency is read from the fitted curve at half-maximal effect
In short: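 In quantitative HTS format, compounds at 15 concentrations were applied to HepG2 cells double-transfected with hCAR and CYP2B6-2.2kb under 50 nM CITCO stimulation; live-cell protease activity was read after 23 hr via CellTiter-Fluor.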

[16] = A CellTox Green Cytotoxicity Assay to monitor cytotoxicity in HepG2 cells - 24 hour (AID 1224878); also: nearly all actives have a fitted effect of over 45% in size; also: potency is read from the fitted curve at half-maximal effect
In short: (§2)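 Fluorescent DNA-binding dye, 600 HepG2 cells/well, 5 h preincubation then compound in DMSO; same plates read at 0–40 h, 37 C.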

[17] = A CellTox Green Cytotoxicity Assay to monitor cytotoxicity in HepG2 cells - 40 hour (AID 1224879); also: nearly all actives have a fitted effect of over 40% in size; also: potency is read from the fitted curve at half-maximal effect
In short: as §2

[18] = A CellTox Green Cytotoxicity Assay to monitor cytotoxicity in HEK293 cells - 8 hour (AID 1224884); also: nearly all actives have a fitted effect of over 35% in size; also: potency is read from the fitted curve at half-maximal effect
In short: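 Homogeneous no-lysis format: HEK293 cell suspension mixed with CellTox Green reagent, seeded, incubated 5 h at 37 C/5% CO2, then dosed by pintool with compound in DMSO.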

[19] = qHTS assay to identify small molecule agonists of the estrogen receptor alpha (ER-alpha) signaling pathway in the presence of an antagonist - cell viability counter screen (AID 1259386);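 also: series mostly up to about 92 µM; cells exposed to compounds for 22 h at 37 °C before the viability read; nearly all actives have a fitted effect of over 30% in size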
In short: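 Steps: 5-day stripped-FBS culture; seed and incubate 24hr; add ICI-182,780 (10.0nM final); pin 15-point compound titration; incubate 22hr at 37C; add CellTiter-Fluor at 21hr; read fluorescence.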

[20] = target: Retinoic acid receptor RXR-alpha (Homo sapiens) (UniProt P19793); test: qHTS assay to identify small molecule agonists of the RXR signaling pathway (AID 1159527; calls by dose curve; also: nearly all actives have a fitted effect of over 35% in size)
Sequence of Retinoic acid receptor RXR-alpha (Homo sapiens) (P19793 whole entry, looked up): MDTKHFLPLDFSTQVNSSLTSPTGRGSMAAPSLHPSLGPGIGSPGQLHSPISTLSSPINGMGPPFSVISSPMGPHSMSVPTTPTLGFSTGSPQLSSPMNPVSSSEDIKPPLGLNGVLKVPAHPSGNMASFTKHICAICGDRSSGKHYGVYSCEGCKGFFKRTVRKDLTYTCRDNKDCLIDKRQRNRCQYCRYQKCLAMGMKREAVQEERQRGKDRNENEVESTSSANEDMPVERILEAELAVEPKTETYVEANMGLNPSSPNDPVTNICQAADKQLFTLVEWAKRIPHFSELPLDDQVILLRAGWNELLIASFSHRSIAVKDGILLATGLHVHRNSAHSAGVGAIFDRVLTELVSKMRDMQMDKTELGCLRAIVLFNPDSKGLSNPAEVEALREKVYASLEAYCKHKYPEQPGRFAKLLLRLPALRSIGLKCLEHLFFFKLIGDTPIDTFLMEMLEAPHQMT
In short: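 Compounds in DMSO were added to RXR-alpha-UAS-bla HEK 293T cells kept in 2% charcoal-stripped serum, and incubated 16 hr at 37 C with 5% CO2. Reporter signal came from a 2 hr B/G FRET substrate step.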

Cc1cc(C(C)(C)c2ccc(O)c(C)c2)ccc1O
Potency [1]: inactive
Potency [2]: 51.9 µM (active)
Potency [3]: inactive
Potency [4]: inactive
Potency [5]: 23.4 µM (active)
Potency [6]: inactive
Potency [7]: 58.2 µM (active)
Potency [8]: 46.2 µM (active)
Potency [9]: inactive
outcome [10]: inactive
Potency [11]: 58.2 µM (active)
Potency [12]: 2.14 µM (active)
Potency [13]: 5.37 µM (active)

Cc1ccc(N(SC(F)(Cl)Cl)S(=O)(=O)N(C)C)cc1
Potency [1]: 30.9 µM (active)
Potency [2]: 30.6 µM (active)
Potency [3]: 44.8 µM (active)
Potency [14]: 30.6 µM (active)
Potency [15]: 24.3 µM (active)
Potency [4]: 11 µM (active)
Potency [5]: 5.49 µM (active)
Potency [16]: 11 µM (active)
Potency [17]: 6.92 µM (active)
Potency [18]: 21.9 µM (active)
Potency [6]: 15.5 µM (active)
Potency [7]: 4.86 µM (active)
Potency [8]: 17.2 µM (active)
Potency [19]: inactive
Potency [9]: inactive
outcome [10]: inactive
Potency [11]: inactive
Potency [12]: 10 µM (active)
Potency [13]: 5.64 µM (active)

CC1COC(Cn2cncn2)(c2ccc(Oc3ccc(Cl)cc3)cc2Cl)O1 (configuration not stated)
Potency [1]: inactive
Potency [2]: 27.3 µM (active)
Potency [3]: inactive
Potency [5]: 19.5 µM (active)
Potency [16]: inactive
Potency [18]: inactive
Potency [7]: inactive
Potency [8]: inactive
outcome [10]: inactive
Potency [11]: 61.1 µM (active)
Potency [12]: 0.0502 µM (active)
Potency [13]: 1.12 µM (active)

COc1cc(OC)c(OC)cc1C=O
Potency [1]: inactive
Potency [2]: inactive
Potency [3]: inactive
Potency [14]: inactive
Potency [15]: inactive
Potency [4]: inactive
Potency [5]: inactive
Potency [16]: inactive
Potency [17]: inactive
Potency [18]: inactive
Potency [6]: inactive
Potency [8]: 47.1 µM (active)
Potency [19]: inactive
Potency [9]: inactive
outcome [10]: inactive
Potency [11]: inactive
Potency [12]: 38.7 µM (active)

Cc1nnc2n1-c1sc(CCc3ccc(CC(C)C)cc3)cc1C(c1ccccc1Cl)=NC2C (configuration not stated)
Potency [1]: 26.8 µM (active)
Potency [2]: 26.6 µM (active)
Potency [3]: inactive
Potency [5]: 9.52 µM (active)
Potency [18]: inactive
Potency [8]: inactive
Potency [11]: 4.22 µM (active)
Potency [13]: 27.5 µM (active)

Brc1cc(Br)cc(Br)c1
Potency [20]: inactive

OC(Cc1ccccc1Cl)(Cn1[nH]cnc1=S)C1(Cl)CC1 (configuration not stated)
Potency [1]: inactive
Potency [14]: inactive
Potency [15]: inactive
Potency [4]: inactive
Potency [16]: inactive
Potency [17]: inactive
Potency [18]: inactive
Potency [6]: inactive
Potency [7]: inactive
Potency [8]: inactive
Potency [19]: inactive
outcome [10]: inactive
Potency [12]: 1.26 µM (active)
Potency [13]: 0.894 µM (active)

ClC1=C(Cl)C(Cl)(Cl)C(Cl)=C1Cl
Potency [20]: inactive

CCOC(=O)C(O)(c1ccc(Cl)cc1)c1ccc(Cl)cc1
Potency [1]: 44.1 µM (active) and 43.6 µM (active)
Potency [2]: 49.1 µM (active)
Potency [3]: inactive
Potency [14]: inactive
Potency [15]: inactive
Potency [4]: inactive
Potency [5]: 22.1 µM (active)
Potency [16]: inactive and 38.9 µM (active)
Potency [17]: inactive and 43.6 µM (active)
Potency [18]: inactive
Potency [6]: inactive
Potency [19]: inactive
Potency [9]: inactive
outcome [10]: inactive
Potency [11]: 27.6 µM (active) and inactive
Potency [12]: 453 nM (active) and 317 nM (active)
Potency [13]: 10.1 µM (active) and 7.96 µM (active)
